Screening data: PubChem BioAssay, National Center for Advancing Translational Sciences (NCATS)
A selection: hits, their analogues and other compounds. The true share with any hit is near 10%.
HEK cytotox: cytotoxic compounds in HEK 293 cells. Potency, µM (top dose mostly 115 µM), for inactives: at the top dose activity change, negative = cytotoxicity, usual class: inhibitors. hit rate 6.6% among 94,000. HEK 293 viability, ATP luminescence (CellTiter-Glo), 48-72 h; also: nearly all actives have a fitted effect of over 60% in size
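HEK 293 seeded at 250 cells/well receive compound via pintool. After 48 or 72 hr at 37 degree Celsius, 5% CO2 and 95% humidity, CellTiter-Glo is dispensed and luminescence read following 10 min at room temperature.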
NIH3T3 tox: cytotoxic compounds in NIH 3T3 cells; NIH 3T3 viability, CellTiter-Glo ATP luminescence, 48-72 h; Potency, µM (doses to about 96.7 µM), for inactives: at the highest dose activity change, negative = cytotoxicity, hits mostly inhibitors; hit rate 4.3% among 94,000; also: nearly all actives have a fitted effect of over 55% in size
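Viability of NIH 3T3 cells after 48 or 72 hr compound treatment at 37 °C was assessed by CellTiter-Glo, with luminescence imaged following a 10 min room-temperature step.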
hNpr1 antagonist: antagonists of human natriuretic peptide receptor Npr1; P16066; HEK293 hNpr1 GloSensor cGMP, ANP-stimulated luminescence; Potency, µM (titrated, usually from 46.3 µM), inactives show at the highest dose activity change, negative = inhibition, most hits filed as inhibitors; hit rate 1.6% among 76,000; AID 1347048; calls by dose curve; also: nearly all actives have a fitted effect of over 60% in size
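Compound pre-incubated 30 min at room temperature on GloSensor-loaded HEK293 cells stably carrying hNpr1 and the pGS-40F cGMP biosensor. Stimulation uses hNppA at 0.1 nM final; luminescence is taken at baseline and 20 min post-agonist.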
FLuc inh: inhibitors of firefly (Photinus pyralis) luciferase | P08659 | Potency, µM (series often up to 115 µM), hits mostly inhibitors | hit rate 2.5% among 76,000 | AID 1347043 | purified P. pyralis luciferase, luminescence, biochemical; also: nearly all actives have a fitted effect of over 65% in size
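Luminescence read by CCD imaging after purified firefly luciferase (10nM final) was added to substrate buffer holding 10uM D-luciferin and 10uM ATP, pH 7.5, pre-dosed with compound.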
GPT2 inhibitor: inhibitors of human GPT2 alanine aminotransferase. Q8TD30. Potency, µM (top dose mostly 57.7 µM), inactives show top-dose activity change, negative = inhibition, actives largely listed as inhibitors. hit rate 0.25% among 100,000. Recombinant GPT2, coupled pyruvate oxidase/HRP Amplex Red fluorescence. AID 1671188; also: nearly all actives have a fitted effect of over 60% in size
Target sequence (Q8TD30 whole entry, looked up): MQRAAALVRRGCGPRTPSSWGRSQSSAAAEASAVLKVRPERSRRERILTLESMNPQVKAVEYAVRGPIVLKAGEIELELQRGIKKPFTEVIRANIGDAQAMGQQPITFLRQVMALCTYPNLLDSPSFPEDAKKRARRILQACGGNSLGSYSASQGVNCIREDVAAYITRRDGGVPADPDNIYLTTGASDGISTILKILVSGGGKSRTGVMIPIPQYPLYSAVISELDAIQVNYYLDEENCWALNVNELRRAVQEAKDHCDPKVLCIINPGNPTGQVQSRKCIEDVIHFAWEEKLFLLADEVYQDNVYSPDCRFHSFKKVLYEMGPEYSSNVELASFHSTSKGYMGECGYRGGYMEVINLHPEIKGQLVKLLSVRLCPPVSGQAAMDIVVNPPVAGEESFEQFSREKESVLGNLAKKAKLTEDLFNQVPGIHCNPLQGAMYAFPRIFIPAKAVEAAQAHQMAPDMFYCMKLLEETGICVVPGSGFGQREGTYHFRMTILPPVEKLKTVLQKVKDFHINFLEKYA
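Inhibition is scored from Amplex Red fluorescence generated when pyruvate oxidase and HRP act on pyruvate released by GPT2. Reactions contain 10ng/uL enzyme, 250uM a-KG and 2mM L-alanine and run 30 min at room temperature.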
The depositor's hits bear a star; i = inactive; ? = inconclusive; . = not tested or not shown; [ ] = remark or other dose. Unless noted, calls follow the shape of the dose curve; as a rule, active = well fitted curve in the direction sought with a large enough effect; inconclusive = small, poorly fitted or top-dose-only effect, or another doubt; inactive = no such curve, though single readings can be large; an effect the other way counts as inactive or inconclusive. % is scaled to controls: 0 for no effect and ±100 for the full control effect; potency is read from the fitted curve at half-maximal effect.

SMILES	HEK cytotox	NIH3T3 tox	hNpr1 antagonist	FLuc inh	GPT2 inhibitor
COc1ccc(-c2cn3cc(C(=O)NCC(C)C)nc3s2)cc1	?	?	.	.	0%[88.5 µM]
COCc1ccc2c(c1)c(OC(C)(C)C(=O)Nc1cc(C)nn1C)nn2Cc1ccccc1	?	?	1%	i	1%
Fc1cccc(-c2cnc([C@@H]3COCCN3Cc3ccc(Cl)cc3)[nH]2)c1	79µM*	?	?	i	-16%[88.5 µM]
Cc1nnc2ccc(N3CCC(NC(=O)NC(C)C)CC3)nn12	i	-4%[138 µM]	.	.	.
Cc1nnc(-c2cc(-c3cnn(C)c3)ccn2)n1Cc1ccccc1	-15%[172 µM]	45µM*	6%[70.6 µM]	i	2%[88.5 µM]
COCCNC(=O)[C@H]1C[C@H](Oc2ccccc2)CN1Cc1cn(C)c2ccccc12	40µM*	-27%	8%	i	i
O=C(c1cnccn1)N1CCC(n2cc(-c3nc(-c4ccccc4)no3)nn2)CC1	?	?	0%	i	i
O=C(C1CCCN(c2nccc(Nc3ccccc3F)n2)C1)N1CCCC1 (stereo unspecified)	45µM*	32µM*	.	.	?
Cc1csc(CN(C)C(=O)CC(c2ccccc2)c2ccc3c(c2)OCO3)n1 (stereo unspecified)	45µM*	-23%	-31%	32µM*	4%
COc1ccccc1-c1[nH]nc2ncc(-c3ccccc3F)nc12	?	35µM*	-24%[70.6 µM]	i	0%[88.5 µM]
COc1ccccc1Nc1ccnc(N2CCCC(C(=O)NCCc3ccc(F)cc3)C2)n1 (stereo unspecified)	?	?	.	.	i
COCC(=O)NC1CCC12CCN(C(=O)c1ccc3[nH]ccc3c1)CC2 (stereo unspecified)	i	4%	4%	i	2%
Cc1ccc(Nc2ccnc(N3CCC(C(=O)Nc4ccccc4Cl)CC3)n2)cc1	?	40µM*	.	.	0%
CC1=C[C@@H](CNCc2ccncc2)[C@H](C(C)C)C[C@H]1Cc1nnc(-c2ccc(C)cc2)o1	?	?	?	i	-7%[88.5 µM]
Cc1noc(C)c1[S+](=O)([O-])N1CCCC2(COc3ccccc3C(=O)N2)C1 (stereo unspecified)	22µM*	35µM*	?	i	i
O=C(CCn1ccc(=O)[nH]c1=O)N1CCC(c2[nH]ncc2-c2ccccc2)CC1	-11%	-15%	1%	i	-30%
CCOc1nc2c(N)ncnc2n1CC	.	.	.	.	-5%
O=C(CCc1c[nH]c2ccccc12)N1CCC[C@H](n2c(=O)n(CC3CC3)c3cccnc32)C1	79µM*	?	-3%	i	-9%
COc1ccc(NC(=O)c2cn3cc(-c4ccccc4)sc3n2)cc1	?	-29%	.	.	2%
CNC(=O)NC[C@H]1CCN(Cc2ccc(OC)cc2OC)C[C@H]1N(C)C	-5%	-13%	-2%	i	-15%
O=C(Nc1ccc2c(N3CCOCC3)ncnc2c1)c1cccc(Br)c1	63µM*	?	-16%	i	?
O=[S+]1([O-])NC2(CCN(Cc3cccc4ccccc34)C2)CNc2ccccc21 (stereo unspecified)	40µM*	?	?	i	i
O=C(c1ccc(F)cc1)N1CCC(C(=O)N2CCCC2c2nc3ccncc3[nH]2)CC1 (stereo unspecified)	i	-9%	.	.	i
COc1ccc(-c2cc(C(=O)NC3CCNCC3)c3c(C)nn(-c4ccccc4)c3n2)cc1	25µM*	7.1µM*	.	.	i
COc1ccc(NC(=O)C2(C)CCc3cnc(Nc4ccccc4)nc32)cn1 (stereo unspecified)	100µM*	?	-19%[70.6 µM]	i	-4%[88.5 µM]
SMILES	HEK cytotox	NIH3T3 tox	hNpr1 antagonist	FLuc inh	GPT2 inhibitor
CCc1nc2c(c(-c3ccc(O)cc3)n1)CCN(C(=O)c1ccccc1)CC2	-8%	-22%	.	.	i
COc1cccc(-c2cccc(CN)c2)c1	-26%[172 µM]	?	.	.	-6%[88.5 µM]
COc1cccc([S+](=O)([O-])N2CCC3(CC2)NC(=O)c2ccccc2O3)c1	40µM*	?	?	i	-10%
O=C(NCc1ccc(Cl)cc1)c1ccc2nnc(C3CCCC3)n2c1	?	32µM*	.	.	-40%
O=C(Nc1ccccc1)N1CCN(c2nccc(Nc3ccccc3F)n2)CC1	?	45µM*	.	.	i
CC1CCCN(c2ncnc3c2CN(c2ccccc2)C(=O)N(C)C3)C1 (stereo unspecified)	i	-7%	0%	i	i
COc1ccccc1-c1cccc(C(=O)N2CCN(C(=O)c3ccccc3F)CC2)c1	89µM*	-24%	.	.	3%
O=C(NC1CCN(c2cc(-c3ccc(Cl)cc3)[nH]n2)CC1)c1ccc2[nH]ccc2c1	40µM*	35µM*	-22%	i	i
C=CCn1cc2c3c(cccc31)[C@H](CC(C)C)N[C@H](C(=O)NCc1ccccn1)C2	50µM*	?	-13%[70.6 µM]	i	4%[88.5 µM]
O=C(NCc1ccccc1)c1cnc2n1CCN(CCCc1ccccc1)CC2	?	25µM*	-17%[70.6 µM]	i	1%[88.5 µM]
CN(C)CCNC(=O)c1nc(-c2cccc(N3CCOCC3)c2)cc2c1ccn2C	?	?	3%[70.6 µM]	i	1%[88.5 µM]
O=C(c1nnc(CNc2ccccn2)n1-c1cccnc1)N1CCC[C@@H]1C(c1ccccc1)c1ccccc1	-2%	?	-2%	i	i
CCC(=O)N1CCC(c2noc(-c3ccccc3)n2)C1 (stereo unspecified)	-5%	-8%	-1%	i	i
Cc1noc(-c2ccc3c(c2)OCO3)c1C(=O)NC(C)CCc1ccccc1 (stereo unspecified)	45µM*	?	-15%	i	i
CN(C)c1ccc(CN2Cc3[nH]cnc3C[C@H]2c2nc(-c3ccncc3)no2)cc1	-26%[172 µM]	?	1%[70.6 µM]	i	-7%[88.5 µM]
COc1ccccc1C(=O)Nc1ccc2c(c1)CN(Cc1ccc(F)cc1)C(=O)C(C)O2 (stereo unspecified)	35µM*	?	-23%	i	i
COc1ccc2c(C)c(C(=O)N3CC[C@H](CO)[C@@H](O)C3)oc2c1	-21%	-1%	5%	i	i
O=C(N1CCN(c2ccccn2)CC1)C1(CCO)CC12CCOCC2 (stereo unspecified)	4%	i	.	.	i
Cc1csc(NC(=O)c2nc3c(o2)CCN(Cc2ccccc2)CC3)n1	56µM*	?	-30%[70.6 µM]	?	-25%[88.5 µM]
O=C(Nc1ccc(Cl)cc1Cl)c1cccn2cncc12	?	?	-19%[70.6 µM]	45µM*	i
